Assay outcomes as filed in PubChem BioAssay.
Pf Dd2 growth = Plasmodium falciparum Dd2 growth inhibition; 120,000 compounds, 4.3% hits; Potency, µM (doses to about 28.9 µM), for inactives: at the top dose activity, negative = inhibition, most hits filed as inhibitors; P. falciparum Dd2 growth, SYBR Green, 72 h; active means well fitted inhibition curve with a large enough effect;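 further: plate controls were DMSO vehicle for no effect and reference drug for full effect; nearly all actives have a fitted effect of over 65% in size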
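Infected erythrocytes (Dd2, 0.3% parasitemia, 2.5% hematocrit final) are added to compound in RPMI-1640/Albumax II medium, grown 72 h at 37C in low oxygen, then lysed with saponin/Triton-X containing SYBR Green and read by fluorescence.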
* = called active by the depositor; i = inactive; [ ] = dose if it differs, or a comment. Shown is part of a subset that was picked to be rich in hits. Potency means the concentration at half of the fitted maximal effect.

SMILES	Pf Dd2 growth
O=C(Nc1ccccc1F)C1c2ccccc2C(=O)N(Cc2ccccc2)C12CCCC2 (configuration not stated)	11µM*
CCC(C)NC(=O)NCCc1noc(-c2ccncc2)n1 (configuration not stated)	46%
Cn1c(SCC(=O)Nc2nc3ccccc3s2)ncc(C(=O)Nc2ccc(Cl)cc2)c1=O	30%
Cc1ccc(-c2cn3c(n2)sc2cc(C(=O)NC4CCCCCC4)ccc23)cc1	1%
COc1ccc(OC)c(S(=O)(=O)NC[C@H]2C[C@@H]3CCN2C[C@@H]3c2cc(-c3ccc4ccccc4c3)nn2C)c1	i
CCOCC(=O)Nc1ccc2ncnc(N3CCCCC3)c2c1	-9%
COCCNS(=O)(=O)c1cc(C(=O)O)cc(-c2ccc(OC)c(F)c2)c1	-11%
CCN(C(=O)Cn1ccn2nc(-c3ccc(F)cc3)c(CO)c2c1=O)c1ccccc1	-4%
COc1cc2c(cc1OCc1ccc(Cl)cc1)N(Cc1ccccc1)CC21CCN(C(C)=O)CC1	i
O=C(Nc1ccc2c(N3CCCCC3)ncnc2c1)c1ccsc1	7.1µM*
O=C(c1ccc(C(F)(F)F)cc1)N1CCC2(C1)C(=NC1CCCCC1)NC(=O)N2c1cc(F)cc(F)c1 (configuration not stated)	8.9µM*
O=C1CCC(CCC(=O)N2CCN(c3ccccc3F)CC2)(Cc2ccc3ccccc3c2)N1 (configuration not stated)	-14%
COc1cc2c(cc1OC)C(CNC(=O)CC(C)C)N(C(=O)Nc1cccc(F)c1)CC2 (configuration not stated)	i
CN(CCC(O)c1ccccc1)C(=O)c1ccc2oc(-c3cccc(F)c3)nc2c1 (configuration not stated)	i
CCOCCCNC(=O)C(c1ccccc1)N1Cc2ccccc2C1=O (configuration not stated)	i
CCN1CCSc2ccc(C(=O)NCc3ccc(OC(C)C)cc3)cc21	17%
COc1cc(C)c(CN2CCCn3nc(C(=O)N4CCCC4)cc3C2)cc1C	-14%
O=C(NCc1ccccc1)c1ccc(CS(=O)(=O)c2c(Cl)cccc2Cl)o1	i
N#Cc1ccc(C(=O)N2CCCC2c2nc(CCOCC3CC3)no2)cc1 (configuration not stated)	i
NC(=O)CNC(=O)[C@@]1(O)C[C@@H](O)[C@H](O)[C@@H](NC(=O)Nc2ccc(OC(F)(F)F)cc2)C1	-14%
O=C(C[C@@H]1O[C@H](CNC(=O)Nc2cccc(F)c2)[C@@H](O)[C@H]1O)NCCN1CCOCC1	16%
C=CCN(C)C[C@H]1CN2CC[C@H]1C[C@@H]2CNC(=O)Nc1ccccc1	-17%[44.1 µM]
COCCN1CC(CO)C2(CCN(Cc3cccc(Cl)c3)CC2)C1 (configuration not stated)	10µM*
O=C(c1ccoc1)N1CCC(Cc2nc(C3CCOCC3)no2)CC1	9%
O=C1NC2(CCN(Cc3ccncc3)CC2)Oc2ccccc21	i
SMILES	Pf Dd2 growth
CC1=C[C@@H](CO)[C@H](C(C)C)C[C@H]1CC(=O)N1CCN(CCO)CC1	i
COCCN1CC(CO)C2(CCN(Cc3ccc(F)c(F)c3)CC2)C1 (configuration not stated)	-20%
CCOc1ccc(CC(=O)NCCc2csc(-c3ccc(Cl)cc3)n2)cc1	i
COc1ccc(-c2cc(N3CCC(NC(=O)c4cccc(Cl)c4)C3)n[nH]2)cc1 (configuration not stated)	i
COc1ccc(CNC(=O)c2cc3c(n2C)CCN(Cc2ccc(F)cc2)C3)cc1	-26%
CCNC(=O)N1CCC(Oc2ccccc2-c2nc(-c3cnccn3)no2)C1 (configuration not stated)	-20%
O=C(Nc1ccc2nc(SCCOc3ccccc3)sc2c1)c1ccccc1F	2%
COC(=O)c1cccc(-c2nc(C3CC(=O)N(c4ccc(F)cc4)C3)no2)c1 (configuration not stated)	3%
O=C(NCCC1CCN(Cc2ccccc2)CC1)C1CNCCO1 (configuration not stated)	10%
COc1cccc(C2C(C(=O)Nc3ccc(Cl)cc3)=C(C)Nc3c(C(=O)Nc4ccccc4)cnn32)c1OC (configuration not stated)	13µM*
COCCN1C(=O)c2ccccc2C(C(=O)Nc2cc(OC)cc(OC)c2)C12CCCC2 (configuration not stated)	11µM*
CCNC(=O)NC[C@H]1C[C@@H]2CCN1C[C@@H]2c1cc(-c2ccc(OC)c(OC)c2)nc(C)n1	-20%
Cc1sc(-n2cccc2)c(C(C)NC(=O)Nc2ccccc2Cl)c1C (configuration not stated)	5.6µM*
CO[C@H]1[C@H](NC(=O)c2ccccc2)c2ccccc2C12CCNCC2	-14%
CCCN(CCC)CC(O)Cn1cc(/C=C/C(=O)c2ccc(Br)cc2)c2ccccc21 (configuration not stated)	3.2µM*
CC(=O)Nc1cccc(-c2cc(-c3ccncc3)c3cncn3c2)c1	i
COC(=O)c1cc2sc(C)cc2n1Cc1ccccc1	-7%
COc1ccccc1CC(=O)N[C@H]1CN(S(C)(=O)=O)C[C@@H]1C(C)C	-15%
COCCN1C(=O)CCC2(C(=O)NCc3c(C)n[nH]c3C)CCCC=C12 (configuration not stated)	-3%
C#C[C@H]1CN2CC[C@H]1C[C@@H]2CNS(=O)(=O)c1ccc(NC(C)=O)cc1	-6%[44.1 µM]
NCC(=O)N1CCCC2(Cc3ccccc3CN2C(=O)Cc2cccc(Cl)c2)C1 (configuration not stated)	13µM*
COc1cccc(CN2CCCC3(CCN(S(=O)(=O)N(C)C)C3)C2=O)c1 (configuration not stated)	-2%
COc1ccc(C)cc1NC(=O)CN1C(=O)NC2(CCS(=O)(=O)CC2)C1=O	-3%
CN(Cc1ccccc1)C(=O)c1ccc2c(c1)NC(C)(COc1cccnc1)CO2 (configuration not stated)	i
COc1ccccc1Cn1cc(C(=O)c2ccccc2)c(=O)c2cc(OC)c(OC)cc21	2.5µM*
SMILES	Pf Dd2 growth
COc1ccccc1C(=O)NC(=O)Nc1ccc(-n2nc(C(F)(F)F)cc2C(F)(F)F)cc1	11µM*
Cc1ccc(Cl)cc1NC(=O)C1CCC(CNS(=O)(=O)c2cccc3nsnc23)CC1 (configuration not stated)	3.5µM*
c1ccc(CCCN[C@H]2CO[C@H]3[C@@H]2OC[C@@H]3n2cc(-c3ccccc3)nn2)cc1	-15%[44.1 µM]
COc1ccc(-c2cc(-c3cccc(C(N)=O)c3)cn3cncc23)cc1	3.5µM*
O=c1ccc(-c2cc(-c3cccc(C(F)(F)F)c3)cn3cncc23)c[nH]1	i
Cc1oc(-c2ccc(Cl)cc2)nc1CN1C(=O)CN=C(c2ccccc2)c2cc(Cl)ccc21	i
CN(C)C[C@@H]1CN(Cc2ccncc2)C[C@H]1N	8%
CCCCN(C)CC(O)Cn1cc(/C=C/C(=O)c2ccc(C)cc2)c2ccccc21 (configuration not stated)	2.5µM*
CCc1cccc(C)c1NC(=O)C1CCCN1S(=O)(=O)c1cccc2nsnc12 (configuration not stated)	5µM*
Cc1cc(C[C@@H]2COC[C@@H]2NC(=O)c2c(C)cc(C)n(C)c2=O)on1	10%
COc1ccc(CN2CCC3(CC2)CC(c2cccc(C(F)(F)F)c2)=NO3)cc1	-23%
CCOc1ccc2oc(=O)cc(CN3CCN(C(=O)c4ccc(OC)c(OC)c4)CC3)c2c1	-9%
COCc1nc(-c2ccc(OC3CN(C(=O)c4ccc(OC)nc4)C3)cc2)no1	-26%
Cc1ccc(-n2ncc(C(=O)NCCCN3CCN(C)CC3)c2C2CCN(C(=O)OC(C)(C)C)CC2)cc1	i
O=C1Nc2ccccc2CC12CCN(Cc1cccnc1)C2 (configuration not stated)	-30%[44.1 µM]
Cc1cnc(CCNC(=O)Nc2ccc3c(c2)OCCO3)n1C1CC1	-16%
